Assay results as given in PubChem BioAssay.
Calls of active or inactive are those of the source.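 How the source made its calls, unless noted: active means visually confirmed hit in the image check and inhibition above 20%; inconclusive means visually confirmed hit but inhibition not above 20%; inactive means no visual hit in the image check.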

Experiments:
[1] = inhibitors of TNFa-induced NFkB p65 translocation, primary screen, imaging, HUVEC, MLSMR starter and 10KST1 sets (AID 438;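 active means inhibition above 20% together with a positive visual image hit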;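 further: compound added about 3h40 before a 20 min TNFalpha stimulation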;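 on inhibition: signal is the nuclear over cytoplasmic p65 intensity ratio per well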); conditions: HUVEC TNFa-induced p65 nuclear translocation; cell count: measured here: nuclei count (cytotoxicity indicator), at 2.08 µM; inhibition: at 2 µM, stronger effect = higher value, 0% TNFa-plus-vehicle, 100% no-TNFa wells
[2] = reduction of polyQ htt aggregates in cells – imaging, exon1htt(103Q)mCFP cells, high-content imaging, primary screen (AID 483;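 active means visual image review flags a hit and inhibition of aggregation exceeds 20%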;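 further: compound exposure lasted 3 days before fixation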;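 on nuclei count: percent of the per-plate median nuclei count of sample wells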); conditions: exon1htt(103Q)mCFP cell line, aggregate imaging, at 2 µM; inhibition of aggregation: stronger effect = higher value; nuclei count: measured here: cell count, toxicity
[3] = endothelial E-selectin expression blockers – imaging, HUVEC, immunofluorescence, MLSMR starter and 10KST1 sets, primary screen (AID 487); conditions: HUVEC TNFalpha-induced E-selectin immunofluorescence imaging, at 2 µM; inhibition: stronger effect = higher value; nuclei count: measured here: cell number, toxicity;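 on inhibition: signal is fraction of cell area covered by stained E-selectin grains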;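 on nuclei count: 100% = median nuclei count of all wells on the same plate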
[4] = biological target: Voltage-gated potassium channel subunit beta-2 (Rattus norvegicus) (UniProt P62483); test: inhibitors of rat Kvbeta2 reductase activity – biochemical, NADPH fluorescence, primary screen (AID 622;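 active means fluorescence slope higher than the sample average by over 3 SD, cut at about -0.22 in these data, passing the limit was not always enough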;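 further: slope of raw intensity against log time taken from 70 to 1610 s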); conditions: recombinant KvBeta, 4-cyanobenzaldehyde reduction, at 10 µM, stronger effect = higher value
[5] = biological target: Voltage-gated potassium channel subunit beta-2 (Rattus norvegicus) (UniProt P62483); test: enhancers of rat Kvbeta2 NADPH turnover – biochemical, NADPH fluorescence, primary screen (AID 623;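 active means NADPH fluorescence slope more negative than the mean of all samples by about 3 SD, 99.7% confidence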;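 further: fluorescence intensity change per second fitted from 20 to 320 s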); conditions: Recombinant KvBeta, NADPH fluorescence decrease slope, 10 min; at 10 µM; stronger effect = lower value
[6] = biological target: Alpha-2C adrenergic receptor (Homo sapiens) (UniProt P18825); test: compounds altering alpha2C-coupled GIRK flux – cell-based, HEK293 alpha2C/GIRK1/2, thallium flux, primary screen (AID 624;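 active means fluorescence slope after compound addition differing from the mean of all screened samples at 99.7% confidence, in either direction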;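 further: slope of fluorescence ratio to pre-addition baseline per second over 15 to 24 s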); conditions: thallium flux BTC fluorescence, at 10 µM, actives lie on both sides
[7] = blockers of RIG-like receptor reporter activation – cell-based, Sendai virus stimulus, luciferase, 10K MLSCN set, TLR/RLR signaling modifier project, primary screen (AID 602276;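 active means inhibition at or above 50% at 10 µM; inactive means inhibition below 50%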;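 further: firefly luciferase from ISG56 promoter only with Renilla not read in this screen; 0% = Sendai virus plus DMSO and 100% = medium plus DMSO without virus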); conditions: HEK293 RL24 IRF3 luciferase reporter, at 10 µM, stronger effect = higher value
[8] = TLR3 IRF3 reporter activation blockers – cell-based, poly I:C stimulus, luciferase, 10K MLSCN set, primary screen (AID 602277;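 active means inhibition of the reporter signal at or above 50%; inactive means inhibition below 50%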); conditions: HEK293-TLR3 RL24 IRF3 luciferase reporter, at 10 µM, stronger effect = higher value

Chain of Voltage-gated potassium channel subunit beta-2 (Rattus norvegicus) (P62483 whole entry, looked up): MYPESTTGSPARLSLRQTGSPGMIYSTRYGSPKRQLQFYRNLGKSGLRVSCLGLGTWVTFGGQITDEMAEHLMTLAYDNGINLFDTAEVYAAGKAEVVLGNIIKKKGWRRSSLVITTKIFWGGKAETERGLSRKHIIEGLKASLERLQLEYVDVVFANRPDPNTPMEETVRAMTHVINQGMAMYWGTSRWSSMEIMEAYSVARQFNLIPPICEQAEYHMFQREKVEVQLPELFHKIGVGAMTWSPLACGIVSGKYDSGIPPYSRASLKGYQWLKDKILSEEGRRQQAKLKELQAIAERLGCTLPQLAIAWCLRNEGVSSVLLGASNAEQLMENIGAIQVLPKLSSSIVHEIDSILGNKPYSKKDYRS
Chain of Alpha-2C adrenergic receptor (Homo sapiens) (P18825 whole entry, looked up): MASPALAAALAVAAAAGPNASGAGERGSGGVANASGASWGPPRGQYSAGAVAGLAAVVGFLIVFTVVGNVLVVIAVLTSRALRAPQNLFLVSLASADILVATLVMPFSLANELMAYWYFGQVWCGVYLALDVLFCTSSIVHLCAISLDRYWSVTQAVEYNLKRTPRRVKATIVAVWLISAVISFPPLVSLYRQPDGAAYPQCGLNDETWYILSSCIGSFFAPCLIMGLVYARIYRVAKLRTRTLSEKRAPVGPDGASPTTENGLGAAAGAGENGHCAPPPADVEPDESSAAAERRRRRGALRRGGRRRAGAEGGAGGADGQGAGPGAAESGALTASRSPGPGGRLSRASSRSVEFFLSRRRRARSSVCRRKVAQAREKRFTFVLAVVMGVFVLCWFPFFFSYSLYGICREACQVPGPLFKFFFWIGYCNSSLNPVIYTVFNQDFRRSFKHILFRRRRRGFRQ

For CC(=O)NC1CC2CCCC(C1)N2CC(=O)Nc1ccccc1 (stereo not drawn), the cell count [1] was 302, the inhibition [1] was 9.6% (inactive) and the inhibition of aggregation [2] was 3.9% (inactive). For the same molecule, the nuclei count [2] was 89.5%, the inhibition [3] was 26.1% (inactive) and the nuclei count [3] was 93.9%. The fluorescence slope [4] was -0.565 (inactive), the NADPH fluorescence slope [5] was -2.4e-05 (inactive) and the slope [6] was 0.00646 (inactive). The inhibition [7] was -13.6% (inactive) and the inhibition [8] was -5.22% (inactive).
With CCN1C(=O)/C(=C2\C=Cc3ccccc3N2CC)OC1=S the cell count [1] was 695, the inhibition [1] was -8% (inactive) and the inhibition of aggregation [2] was 0.5% (inactive). For the same molecule, the nuclei count [2] was 8.3%, the inhibition [3] was 16.6% (inactive) and the nuclei count [3] was 107%. The fluorescence slope [4] was -0.334 (inactive), the NADPH fluorescence slope [5] was -4.6e-05 (inactive) and the slope [6] was 0.00379 (inactive). The inhibition [7] was 4% (inactive) and the inhibition [8] was -8.93% (inactive).
With CCSc1nnc(N2C(=O)CC(c3ccsc3)C3=C2CC(C)(C)CC3=O)s1 (stereo not drawn) the cell count [1] was 558, the inhibition [1] was 0% (inactive) and the inhibition of aggregation [2] was 4.8% (inactive). The nuclei count [2] was 109%, the inhibition [3] was -46.6% (inactive) and the nuclei count [3] was 115%. For the same molecule, the fluorescence slope [4] was -0.55 (inactive), the NADPH fluorescence slope [5] was -4.6e-05 (inactive) and the slope [6] was 0.00599 (inactive). For the same molecule, the inhibition [7] was 11.7% (inactive) and the inhibition [8] was 35.7% (inactive).
With CCN1CCN(Cc2ccc(NC(=O)Nc3ccccc3)cc2)CC1 the cell count [1] was 552, the inhibition [1] was -7.5% (inactive) and the inhibition of aggregation [2] was -20.2% (inactive). The nuclei count [2] was 56.6%, the inhibition [3] was -49.1% (inactive) and the nuclei count [3] was 102%. The fluorescence slope [4] was -0.605 (inactive), the NADPH fluorescence slope [5] was -1.7e-05 (inactive) and the slope [6] was 0.00679 (inactive). The inhibition [7] was 10.6% (inactive) and the inhibition [8] was -14.4% (inactive).
For Cc1ccc2nc3c(cc(C(=O)NCC4CCCO4)n3C)c(=O)n2c1 (stereo not drawn), the cell count [1] was 405, the inhibition [1] was 9.7% (inactive) and the inhibition of aggregation [2] was 2.7% (inactive). The nuclei count [2] was 111%, the inhibition [3] was -25.5% (inactive) and the nuclei count [3] was 114%. The fluorescence slope [4] was -0.0813 (active), the NADPH fluorescence slope [5] was -3.2e-06 (inactive) and the slope [6] was 0.00481 (inactive). For the same molecule, the inhibition [7] was -21.8% (inactive) and the inhibition [8] was -39.8% (inactive).
With COC(=O)c1sc(N)c(C(=O)OC)c1COC(=O)C1CC(=O)N(Cc2ccco2)C1 (stereo not drawn) the cell count [1] was 303, the inhibition [1] was -1.9% (inactive) and the inhibition of aggregation [2] was -1.7% (inactive). The nuclei count [2] was 100%, the inhibition [3] was -45.6% (inactive) and the nuclei count [3] was 124%. For the same molecule, the fluorescence slope [4] was -0.265 (inactive), the NADPH fluorescence slope [5] was -4.3e-05 (inactive) and the slope [6] was 0.00671 (inactive). For the same molecule, the inhibition [7] was 15.8% (inactive) and the inhibition [8] was 11.9% (inactive).
For O=C(Cn1cnc2ccccc2c1=O)NCCC(=O)N1CCN(Cc2ccccc2)CC1, the cell count [1] was 451, the inhibition [1] was -3.8% (inactive) and the inhibition of aggregation [2] was 31.1% (inactive). The nuclei count [2] was 80.5%, the inhibition [3] was -0.7% (inactive) and the nuclei count [3] was 112%. For the same molecule, the fluorescence slope [4] was -0.416 (inactive), the NADPH fluorescence slope [5] was -9.6e-05 (inactive) and the slope [6] was 0.00528 (inactive). For the same molecule, the inhibition [7] was 12.1% (inactive) and the inhibition [8] was 24.7% (inactive).
With CS(=O)(=O)NCc1nnc(SCC(=O)NC2CCCCC2)n1-c1ccc(F)cc1 the cell count [1] was 820, the inhibition [1] was -5.5% (inactive) and the inhibition of aggregation [2] was -0.9% (inactive). The nuclei count [2] was 111%, the inhibition [3] was -5.8% (inactive) and the nuclei count [3] was 128%. For the same molecule, the fluorescence slope [4] was -0.388 (inactive), the NADPH fluorescence slope [5] was -5.9e-05 (inactive) and the slope [6] was 0.00498 (inactive). The inhibition [7] was 16.2% (inactive) and the inhibition [8] was 26.3% (inactive).
In the case of c1ccc(Cn2nnnc2CN2CCCC2)cc1, the cell count [1] is reported as 433, the inhibition [1] is reported as -9.4% (inactive) and the inhibition of aggregation [2] is reported as 2.6% (inactive). The nuclei count [2] was 100%, the inhibition [3] was -38.6% (inactive) and the nuclei count [3] was 94%. For the same molecule, the fluorescence slope [4] was -0.499 (inactive), the NADPH fluorescence slope [5] was -2.2e-05 (inactive) and the slope [6] was 0.00601 (inactive). The inhibition [7] was 14.5% (inactive) and the inhibition [8] was 19.4% (inactive).
For COc1ccc(CCN2C(=O)CCC2(C)C(=O)NCc2cccnc2)cc1OC (stereo not drawn), the cell count [1] was 436, the inhibition [1] was -6% (inactive) and the inhibition of aggregation [2] was 5.2% (inactive). The nuclei count [2] was 103%, the inhibition [3] was -83.9% (inactive) and the nuclei count [3] was 97.9%. The fluorescence slope [4] was -0.602 (inactive), the NADPH fluorescence slope [5] was 2.6e-06 (inactive) and the slope [6] was 0.0059 (inactive). For the same molecule, the inhibition [7] was 8.53% (inactive) and the inhibition [8] was 7.83% (inactive).
In the case of CCOC(=O)N1CCN(Cc2cc(=O)oc3ccc4ccccc4c23)CC1, the cell count [1] is reported as 472, the inhibition [1] is reported as 16.9% (inactive) and the inhibition of aggregation [2] is reported as 11.2% (inactive). For the same molecule, the nuclei count [2] was 93.3%, the inhibition [3] was -64% (inactive) and the nuclei count [3] was 113%. For the same molecule, the fluorescence slope [4] was -0.408 (inactive), the NADPH fluorescence slope [5] was 8.3e-06 (inactive) and the slope [6] was 0.0055 (inactive). The inhibition [7] was 16.9% (inactive) and the inhibition [8] was 21.7% (inactive).
For COc1cccc(C(=O)n2cnnc2N)c1OC, the cell count [1] was 391, the inhibition [1] was -2.4% (inactive) and the inhibition of aggregation [2] was 1% (inactive). For the same molecule, the nuclei count [2] was 109%, the inhibition [3] was 41.5% (inactive) and the nuclei count [3] was 102%. The fluorescence slope [4] was -0.382 (inactive), the NADPH fluorescence slope [5] was 8e-06 (inactive) and the slope [6] was 0.00713 (inactive). For the same molecule, the inhibition [7] was 16.3% (inactive) and the inhibition [8] was 21.1% (inactive).
In the case of O=C(NCc1ccccc1)N[C@@H](Cc1ccccc1)C(=O)O, the cell count [1] is reported as 666, the inhibition [1] is reported as 6.9% (inactive) and the inhibition of aggregation [2] is reported as -0.3% (inactive). For the same molecule, the nuclei count [2] was 116%, the inhibition [3] was 4.5% (inactive) and the nuclei count [3] was 111%. The fluorescence slope [4] was -0.43 (inactive), the NADPH fluorescence slope [5] was -4.1e-05 (inactive) and the slope [6] was 0.00384 (inactive). For the same molecule, the inhibition [7] was 10.6% (inactive) and the inhibition [8] was 33.8% (inactive).
